Shown are actives, neighbours in structure and some others; about 1.8% of the full set was active somewhere.
Fam108B counter: blocks mouse Fam108B hydrolase in RBBP9 counter-screen; recombinant Fam108B, FP-Rh probe fluorescence polarization; inhibition, % at 9.51 µM; actives 0.33% (n = 300,000);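 active = inhibition above the screen mean inhibition plus 3 SD, computed separately per campaign, cut at about 18% in these data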;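 note: inhibitors lower polarization as less probe binds the enzyme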
PAD4 FP inh: blocks human protein arginine deiminase 4 | AID 485272 | actives 0.41% (n = 330,000) | inhibition, % at 6.36 µM | Q9UM07 | recombinant PAD4, RCA probe fluorescence polarization;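 active = percent inhibition above a cutoff equal to the mean of all tested compounds plus 3 SD, cut at about 15% in these data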;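 note: 0% = PAD4 with RCA probe and DMSO and 100% = probe without PAD4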
GSTO1 inh: counter-screen for RBBP9 inhibitors: inhibitors of human GSTO1; recombinant GSTO1, activity-based probe fluorescence polarization; actives 1.1% (n = 300,000); P78417; inhibition, % at 5.96 µM;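 active = inhibition above the campaign mean inhibition plus 3 SD, cut at about 35% in these data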;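 note: 0% = GSTO1-1 with DMSO and 100% = wells lacking GSTO1-1 enzyme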
LYPLA1 inh: blocks human lysophospholipase 1, a PME1 counter-screen | actives 0.16% (n = 320,000) | O75608 | recombinant LYPLA1, FP-Rh probe fluorescence polarization | inhibition, % at 5.9 µM;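 active = inhibition above the mean of all tested compounds plus 3 SD, set per campaign, cut at about 14% in these data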;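 note: inhibitors block serine hydrolase probe labeling of LYPLA1 so polarization falls; 0% = enzyme with DMSO and 100% = wells lacking LYPLA1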
Target sequence (O75608 whole entry, looked up): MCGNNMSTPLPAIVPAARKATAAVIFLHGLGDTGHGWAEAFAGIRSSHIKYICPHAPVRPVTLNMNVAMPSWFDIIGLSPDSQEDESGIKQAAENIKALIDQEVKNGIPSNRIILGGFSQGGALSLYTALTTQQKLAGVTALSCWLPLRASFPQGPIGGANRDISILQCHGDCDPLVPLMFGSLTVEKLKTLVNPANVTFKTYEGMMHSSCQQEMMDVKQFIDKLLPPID
PME-1 primary: blocks human protein phosphatase methylesterase 1 | Q9Y570 | recombinant PME-1, FP-Rh probe fluorescence polarization | inhibition, % at 5.9 µM | actives 0.53% (n = 320,000) | AID 2130;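 active = inhibition above the campaign mean of all compounds plus 3 SD, cut at about 26% in these data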;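 note: competitive labeling of PME-1 active site by serine hydrolase directed probe; 0% = PME-1 with DMSO and 100% = wells lacking PME-1 enzyme; inhibitors block probe labeling so polarization falls and inhibition rises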
Target sequence (Q9Y570 whole entry, looked up): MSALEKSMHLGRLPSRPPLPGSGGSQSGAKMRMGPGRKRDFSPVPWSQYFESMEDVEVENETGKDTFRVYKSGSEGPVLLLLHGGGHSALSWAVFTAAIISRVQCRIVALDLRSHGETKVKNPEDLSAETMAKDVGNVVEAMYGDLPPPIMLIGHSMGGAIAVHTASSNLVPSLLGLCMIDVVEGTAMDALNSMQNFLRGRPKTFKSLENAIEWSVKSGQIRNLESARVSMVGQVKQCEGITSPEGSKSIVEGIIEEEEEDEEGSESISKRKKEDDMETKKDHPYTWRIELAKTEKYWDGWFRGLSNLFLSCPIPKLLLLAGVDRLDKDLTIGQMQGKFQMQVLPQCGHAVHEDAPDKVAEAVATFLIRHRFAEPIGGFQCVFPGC
LYPLA2 counter: blocks human lysophospholipase 2, a PME1 counter-screen; O95372; recombinant LYPLA2, FP-Rh probe fluorescence polarization; inhibition, % at 5.9 µM; actives 0.38% (n = 320,000); AID 2177;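 active = inhibition above the screen-wide mean plus 3 SD, limit set per campaign, cut at about 26% in these data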;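 note: 0% = LYPLA2 with DMSO and 100% = wells lacking LYPLA2 enzyme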
* marks the source's active call; other numbers are inactive results; nt = no result shown.

SMILES	Fam108B counter	PAD4 FP inh	GSTO1 inh	LYPLA1 inh	PME-1 primary	LYPLA2 counter
Cc1ccc(N=Cc2nc(/C=C/c3cccc([N+](=O)[O-])c3)oc2O)cc1	-0.7	0.0	8.1	-5.0	27.3*	2.9
COC(=O)c1c(NC(=O)C2CCCCC2C(=O)O)sc2c1CCCCC2 (stereo unspecified)	-2.4	-2.6	22.8	-2.1	3.0	-2.1
Nc1c2c(nc3ccccc13)CCCC2	-2.1	-6.2	-1.6	-0.4	-6.7	0.2
CCN(CC)C(=O)CCCc1c[nH]c2ccccc12	-0.6	-2.5	-0.6	0.1	-3.9	-2.8
COc1cc(/C=C(\C#N)C(=O)c2ccc(O)c(O)c2)cc(I)c1O	-2.6	-31.8	45.5*	-7.2	-24.3	-12.0
CCC(=O)Oc1ccc(C(=O)Nc2cccc(NC(=O)c3ccco3)c2)cc1	-5.8	-0.4	2.5	-2.5	-2.7	12.0
COC(=O)[C@H](Cc1c[nH]c2ccccc12)NC(=O)CCCc1c[nH]c2ccccc12	5.0	-2.4	5.1	-0.2	3.5	4.3
O=[N+]([O-])c1cc(/C=N/n2c(-c3cccnc3)n[nH]c2=S)ccc1Cl	8.8	7.2	50.6*	1.8	2.8	0.8
CC(C)[C@H](NC(=O)c1ccccc1)C(=O)OCC(=O)Nc1ncc(Cl)cc1Cl	nt	-2.0	nt	nt	nt	nt
O=C(COC(=O)c1ccc([N+](=O)[O-])s1)NC(c1ccccc1)c1ccccc1	10.4	-11.2	37.3*	1.2	10.2	1.1
CCCCC1=CC2=CC(=O)C(C)(OC(=O)CC)C(=O)C2=CN1CC(C)C (stereo unspecified)	3.6	-0.7	31.1	6.0	1.9	9.6
Cc1csc(NC(=O)CSc2nncs2)n1	1.0	-1.9	3.5	-2.1	-4.5	2.9
CC(=O)c1ccc2c(c1)C1C=CCC1C(c1ccncc1)N2 (stereo unspecified)	13.6	-9.6	43.6*	0.3	-6.7	6.6
COc1cccc(CN(C)C(=O)CCN=C2NS(=O)(=O)c3ccccc32)c1OC	nt	1.4	nt	1.1	3.5	2.5
O=c1[nH][nH]c2cc(=O)n(-c3cccc(C(F)(F)F)c3)nc12	5.0	-1.6	24.6	1.9	37.4*	2.3
Nc1nn(-c2ccccc2)c(N)c1N=Nc1ccc2c(c1)OCO2	13.5	1.9	4.8	-0.8	12.8	1.3
O=C(COC(=O)c1ccc([N+](=O)[O-])s1)NCc1ccccc1	9.8	-1.4	41.7*	3.8	9.2	16.1
Cc1ccc(SCc2[nH]nc3c2C(c2ccc(C)o2)C(C#N)=C(N)O3)cc1 (stereo unspecified)	0.3	13.3	36.7*	-2.7	9.7	-6.6
CCn1c(NCc2ccccc2Cl)nc2ccccc21	0.7	-3.9	36.2*	-0.6	3.6	2.1
Cc1ccc(NC(=O)c2ccc3nc(N4CCOCC4)sc3c2)c(Cl)c1	-20.7	-1.2	-6.2	-4.5	-13.7	-10.4
O=C(N=Nc1c(O)n(Cc2ccccc2)c2ccccc12)c1ccc(O)cc1	0.5	-3.1	2.9	-6.7	2.5	3.0
O=C(CSc1n[nH]c(-c2ccccc2)n1)Nc1ncc(Br)cc1Br	1.2	-2.3	4.4	-2.1	1.4	1.2
Cc1nc2ncnn2c(C)c1CCC(=O)Oc1ccccc1	-2.7	2.4	0.5	0.9	-8.9	-2.4
O=C1CC(c2ccc(Cl)cc2)c2c(O)cc(O)cc2O1 (stereo unspecified)	-7.7	-0.1	37.4*	-2.8	3.4	3.7
CCOC(=O)NC1(NC(C)C)Oc2ccccc2O1	2.2	-2.2	37.1*	2.4	-0.4	-3.3
SMILES	Fam108B counter	PAD4 FP inh	GSTO1 inh	LYPLA1 inh	PME-1 primary	LYPLA2 counter
O=C(N/N=C\c1ccc([N+](=O)[O-])s1)c1cncc(Br)c1	9.7	3.3	43.1*	1.6	5.4	10.3
O=c1[nH]c(=S)[nH]c2sc3c(c12)CCCCCC3	6.0	1.3	-12.9	2.7	0.2	4.7
Cc1c(NC(=O)[C@@H](NC(=O)c2ccc(Cl)c([N+](=O)[O-])c2)C(C)C)c(=O)n(-c2ccccc2)n1C	nt	-2.5	nt	nt	nt	nt
COc1ccc(OC)c(NC(=O)C2CCC(CNc3c(N4CCOCC4)c(=O)c3=O)CC2)c1 (stereo unspecified)	1.1	4.3	8.9	0.6	-5.6	-2.3
Nc1ccc2oc(-c3cc(Br)ccc3Cl)nc2c1	4.9	-1.4	3.4	4.2	27.6*	-1.1
CCOC(=O)c1cc(C#N)c(SCC(N)=O)[nH]c1=O	1.8	-3.8	36.5*	-8.7	-1.6	0.7
CC(=O)c1c(C)oc2ccc(N(C(C)=O)S(=O)(=O)c3cccc([N+](=O)[O-])c3)cc12	0.1	1.1	-1.0	1.6	2.6	-7.0
Nc1c(/C=C2/C=CC(=O)C(O)=C2)c(=O)nc2sc(CC(=O)N3CCCCC3)nn12	13.4	2.7	41.5*	-0.2	4.8	-3.7
O=C(CCN1CCN(c2ccccc2)CC1)c1ccc(Cl)cc1	0.1	0.3	-5.8	5.0	1.7	23.2
COc1ccc(Nc2ccc(OC)cc2)cc1	5.5	1.0	36.0*	0.0	4.2	-0.1
O=C1c2cc(F)ccc2-n2c1nc1ccccc1c2=O	-0.5	-8.3	35.3*	-1.3	1.7	-1.3
CC(NC(=O)c1ccco1)C(=O)N1CCN(c2ccccc2)CC1 (stereo unspecified)	0.8	1.2	3.9	5.3	3.0	2.4
COc1cc(NC2CCCCC2O)c2nc(-c3ccc(Cl)cc3)ccc2c1 (stereo unspecified)	10.6	10.8	52.3*	2.3	16.0	10.9
COc1cccc(CNC(=O)CCCc2cn(C)c3ccccc23)c1	-1.3	-1.6	-0.8	1.1	134.3*	4.0
COc1ccc(NC(=O)Nc2c(O)ccc3ccccc23)cc1	7.1	5.6	37.2*	0.3	2.6	1.4
COc1cccc(CNC(=O)CN2C(=O)COc3ccc(S(=O)(=O)N4CCCCC4)cc32)c1	-4.7	1.1	-1.2	-2.6	4.0	4.4
Cc1ccc(CCS(=O)(=O)c2ccc(C(C)(C)C)cc2)cn1	2.8	0.2	2.7	-2.4	2.5	-2.2
Cc1ccc(OC(=O)c2sc(Cl)nc2C)cc1C	4.8	3.6	35.5*	2.1	-7.2	8.9
N#C/C(=C\c1ccc(-c2ccccc2[N+](=O)[O-])o1)C(=O)Nc1nc(-c2cccs2)cs1	5.9	-8.9	18.5	-12.8	29.1*	12.3
CCN1CCN(CC(=O)Nc2cc(S(=O)(=O)N3CCCCC3)ccc2Cl)CC1	nt	-5.2	nt	nt	nt	nt
CC1CCN(C2=C(NS(=O)(=O)c3ccccc3)C(=O)c3ccccc3C2=O)CC1	1.7	-6.0	35.4*	3.8	3.1	11.5
CC1(NC(=O)Cc2csc(-c3ccc(Cl)cc3)n2)CCS(=O)(=O)C1 (stereo unspecified)	nt	0.2	nt	nt	nt	nt
COc1ccccc1C1c2ccc3ccccc3c2Oc2ncn(CCCO)c(=N)c21 (stereo unspecified)	-5.3	-7.3	-12.2	-3.1	-4.4	-8.2
